Where “and” joins values, the source holds several entries; their conditions need not be identical. Identical values can stand only once. Records with an inconclusive call do not appear. Entries that show only a call come without a potency. Calls of active or inactive are those of the source. Unless noted, calls follow the shape of the dose curve; as a rule, active = well fitted curve in the direction sought with a large enough effect; inconclusive = small, poorly fitted or top-dose-only effect, or another doubt; inactive = no such curve, though single readings can be large; an effect the other way counts as inactive or inconclusive.
How the values were obtained:
[1] = molecular target: Voltage-gated inwardly rectifying potassium channel KCNH2 (Homo sapiens) (UniProt Q12809); assay: qHTS Assay for Small Molecule Inhibitors of the Human hERG Channel Activity (AID 588834);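 also: lower thallium flux fluorescence means stronger hERG block; nearly all actives have a fitted effect of over 50% in size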; also: potency is read from the fitted curve at half-maximal effect
Chain of Voltage-gated inwardly rectifying potassium channel KCNH2 (Homo sapiens) (Q12809 whole entry, looked up): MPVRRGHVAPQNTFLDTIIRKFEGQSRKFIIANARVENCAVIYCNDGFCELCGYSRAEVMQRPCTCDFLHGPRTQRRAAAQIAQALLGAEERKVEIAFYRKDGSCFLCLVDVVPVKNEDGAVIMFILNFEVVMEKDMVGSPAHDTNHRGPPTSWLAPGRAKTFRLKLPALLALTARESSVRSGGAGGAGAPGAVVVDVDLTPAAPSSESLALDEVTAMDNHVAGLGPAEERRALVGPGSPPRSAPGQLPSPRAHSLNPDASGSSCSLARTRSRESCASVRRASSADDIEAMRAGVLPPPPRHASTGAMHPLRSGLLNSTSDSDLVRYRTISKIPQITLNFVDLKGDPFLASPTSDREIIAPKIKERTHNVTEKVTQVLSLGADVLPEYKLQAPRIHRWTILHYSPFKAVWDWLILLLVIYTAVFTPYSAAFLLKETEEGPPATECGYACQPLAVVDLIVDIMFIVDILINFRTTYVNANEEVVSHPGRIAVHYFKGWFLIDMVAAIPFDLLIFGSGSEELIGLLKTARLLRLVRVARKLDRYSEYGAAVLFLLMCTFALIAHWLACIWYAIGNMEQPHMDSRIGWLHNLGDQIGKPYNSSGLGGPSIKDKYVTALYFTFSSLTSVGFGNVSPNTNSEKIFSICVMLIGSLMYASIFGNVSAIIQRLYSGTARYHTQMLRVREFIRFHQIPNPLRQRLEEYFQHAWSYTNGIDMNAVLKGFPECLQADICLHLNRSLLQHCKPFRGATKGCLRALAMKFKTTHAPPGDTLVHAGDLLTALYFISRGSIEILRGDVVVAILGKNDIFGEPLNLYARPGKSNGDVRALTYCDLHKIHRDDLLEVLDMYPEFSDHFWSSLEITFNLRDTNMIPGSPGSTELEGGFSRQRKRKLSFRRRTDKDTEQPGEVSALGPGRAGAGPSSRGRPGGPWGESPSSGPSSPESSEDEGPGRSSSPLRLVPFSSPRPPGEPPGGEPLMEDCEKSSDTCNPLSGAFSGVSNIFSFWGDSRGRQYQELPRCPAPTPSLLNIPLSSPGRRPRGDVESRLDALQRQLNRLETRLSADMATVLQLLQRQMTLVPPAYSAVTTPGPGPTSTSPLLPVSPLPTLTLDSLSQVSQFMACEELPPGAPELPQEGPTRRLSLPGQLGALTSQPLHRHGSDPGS
Summary of the method: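 Cells were infected with hERG-BacMam virus for 4 hrs at room temperature, grown overnight, then seeded at 2000/well. After dye loading and roughly 10 min compound treatment, thallium influx was triggered and fluorescence recorded.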

[2] = molecular target: Luciferin 4-monooxygenase (Photinus pyralis) (UniProt P08659); assay: Biochemical firefly luciferase enzyme assay for NPC (AID 624030);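 also: purified P. pyralis luciferase at 10 nM with luciferin and ATP substrate; series mostly up to about 59 µM; nearly all actives have a fitted effect of over 70% in size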
Chain of Luciferin 4-monooxygenase (Photinus pyralis) (P08659 whole entry, looked up): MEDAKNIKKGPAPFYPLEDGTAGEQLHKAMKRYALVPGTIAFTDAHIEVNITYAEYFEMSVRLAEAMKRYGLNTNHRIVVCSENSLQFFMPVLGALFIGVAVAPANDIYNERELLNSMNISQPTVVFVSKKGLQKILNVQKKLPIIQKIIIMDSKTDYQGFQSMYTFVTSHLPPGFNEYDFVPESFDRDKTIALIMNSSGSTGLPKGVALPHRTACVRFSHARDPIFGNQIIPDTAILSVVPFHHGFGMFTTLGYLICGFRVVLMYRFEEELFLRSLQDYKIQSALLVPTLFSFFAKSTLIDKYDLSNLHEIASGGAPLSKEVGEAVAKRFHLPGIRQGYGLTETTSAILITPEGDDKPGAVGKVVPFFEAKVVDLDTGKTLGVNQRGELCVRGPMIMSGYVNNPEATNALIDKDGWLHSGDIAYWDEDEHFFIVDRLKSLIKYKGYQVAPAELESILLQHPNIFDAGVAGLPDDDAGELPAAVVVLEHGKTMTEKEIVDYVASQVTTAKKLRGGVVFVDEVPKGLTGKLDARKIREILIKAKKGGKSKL
Summary of the method: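 Purified P. pyralis luciferase at 10 nM in 50 mM Tris Acetate (final), luminescence read within 5 minutes of enzyme addition to compounds. Activity normalised to PTC124 versus DMSO; concentration-response curves classed by r2, magnitude and activity.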

[3] = S16 Schwann cell PMP22 intronic element firefly luciferase assay (AID 624032); also: series mostly up to about 58 µM; nearly all actives have a fitted effect of over 30% in size
Summary of the method: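 Rat S16 Schwann cells stably carrying firefly luciferase driven by a PMP22 intronic element, in 10% FBS, treated 24 h at 37 C. ONE-Glo luminescence normalized to PTC124 control and DMSO (0%); curves classed by r2, magnitude and activity.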

[4] = molecular target: Glutaminase kidney isoform, mitochondrial (Homo sapiens) (UniProt O94925); assay: qHTS for Inhibitors of Glutaminase (GLS): LOPAC Validation (AID 624146);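 also: glutamate product detected by oxidase and peroxidase coupled Amplex red fluorescence gain; series mostly up to about 46 µM; nearly all actives have a fitted effect of over 60% in size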
Chain of Glutaminase kidney isoform, mitochondrial (Homo sapiens) (O94925 whole entry, looked up, canonical isoform): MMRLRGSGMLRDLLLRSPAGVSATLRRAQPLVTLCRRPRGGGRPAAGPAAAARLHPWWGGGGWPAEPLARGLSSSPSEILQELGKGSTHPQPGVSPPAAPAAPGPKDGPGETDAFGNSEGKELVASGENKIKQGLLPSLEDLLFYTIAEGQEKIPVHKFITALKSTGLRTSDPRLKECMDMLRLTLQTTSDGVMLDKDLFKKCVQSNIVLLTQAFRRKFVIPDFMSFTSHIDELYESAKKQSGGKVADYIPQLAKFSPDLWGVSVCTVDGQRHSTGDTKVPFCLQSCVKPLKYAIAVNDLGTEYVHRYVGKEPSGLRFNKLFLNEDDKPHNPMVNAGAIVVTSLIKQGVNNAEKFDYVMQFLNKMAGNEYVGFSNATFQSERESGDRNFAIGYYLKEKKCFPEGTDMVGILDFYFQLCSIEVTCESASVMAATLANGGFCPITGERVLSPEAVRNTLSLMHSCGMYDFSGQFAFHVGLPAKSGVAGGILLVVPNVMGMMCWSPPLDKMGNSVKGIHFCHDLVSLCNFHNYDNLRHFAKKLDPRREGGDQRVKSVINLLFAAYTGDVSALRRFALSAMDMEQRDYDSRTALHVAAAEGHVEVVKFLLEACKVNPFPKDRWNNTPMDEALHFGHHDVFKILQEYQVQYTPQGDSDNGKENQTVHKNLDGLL
Summary of the method: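 Human kidney-isoform GLS in 45 mM KH2PO4 pH 8.2, 0.02% Tween-20, with compound, started with 1mM L-Glutamine (added stock). Glutamate oxidase/HRP/Amplex red coupled fluorescence read at start and after 30 min at RT.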

[5] = qHTS of Trypanosoma Brucei Inhibitors: LOPAC Validation (AID 624147)
Summary of the method: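 Luminescent Kinase-Glo Plus end-point after 45 min room-temperature reaction of T. brucei pyruvate kinase started with 130 uM ADP (final). Buffer TEA 50 mM pH 7.2 with KCl, MgCl2, BSA, Tween-20; titration-based qHTS with fitted concentration-effect curves.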

[6] = S16 Schwann cell viability assay (CellTiter-Glo assay) (AID 624031); also: nearly all actives have a fitted effect of over 70% in size; also: potency is read from the fitted curve at half-maximal effect
Summary of the method: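 Native S16 rat Schwann cells, 500-750 cells/well in DMEM with 10% FBS, dosed with compound after overnight culture and incubated 24h at 37 degree Celsius/5% CO2. Viability by CellTiter-Glo luminescence; % activity normalized to no-cell wells and DMSO-treated cells.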

[7] = S16 Schwann cell PMP22 intronic element beta-lactamase assay (AID 624044; calls by dose curve; also: nearly all actives have a fitted effect of over 15% in size)
Summary of the method: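 Beta-lactamase reporter under a PMP22 intronic regulatory element in stable S16 rat Schwann cells; 24 h compound exposure. 460 nm blue signal normalized between DMSO (0%) and potassium clavulanate, with 535 nm FRET tracking viability; curves classed by r2 and response.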

SMILES | Potency [1] | Potency [2] | Potency [3] | Potency [4] | outcome [5] | Potency [6] | Potency [7]
CNC1(C)C2CCC(C2)C1(C)C (stereo not drawn) | inactive | inactive | inactive | inactive | inactive | – | –
CN1C(=O)CC[C@H]1c1cccnc1 | inactive | – | – | inactive | inactive | – | –
CC(=O)OC(C)C[N+](C)(C)C (stereo not drawn) | inactive | – | – | inactive | inactive | – | –
NC(Cc1ccc(Cl)cc1)C(=O)O (stereo not drawn) | inactive | inactive | inactive | inactive | inactive | – | –
C[N+](C)(C)CCCCCCCCCC[N+](C)(C)C | inactive | – | inactive | inactive | inactive | inactive | –
Cc1ccc(Cl)c(Nc2ccccc2C(=O)O)c1Cl | inactive | inactive | inactive | inactive | inactive | – | –
CN(C)C(=O)Oc1ccc[n+](C)c1 | inactive | inactive | inactive | – | inactive | – | –
Cc1scc2c1N(C(=O)CN1CCN(C)CC1)c1ccccc1NC2=O | inactive | inactive | – | inactive | inactive | inactive | –
O=C(O)CP(=O)(O)O | inactive | inactive | inactive | – | inactive | – | –
OCCN1CCN(CC/C=C2/c3ccccc3Sc3ccc(C(F)(F)F)cc32)CC1 | 2.82 µM (active) and 501 nM (active) | inactive | – | – | inactive | 22800 nM (active) | inactive
CN(C)CCCN1c2ccccc2Sc2ccccc21 | 3.98 µM (active) and 10 µM (active) | inactive | – | – | inactive | – | –
NS(=O)(=O)c1cc2c(cc1Cl)NC(C1CC3C=CC1C3)NS2(=O)=O (stereo not drawn) | inactive | inactive | inactive | – | inactive | – | inactive
CCC(=O)c1ccc2c(c1)N(CCCN(C)C)c1ccccc1S2 | 2.51 µM (active) and 4.47 µM (active) | inactive | – | – | inactive | – | –
CC(C)NNC(=O)c1ccncc1 | inactive | inactive | inactive | inactive | inactive | – | –
O=C(O)CN(CCN(CC(=O)O)CC(=O)O)CCN(CC(=O)O)CC(=O)O | inactive | inactive | – | inactive | inactive | inactive | –
Cc1nc2sccn2c(=O)c1CCN1CCC(=C(c2ccc(F)cc2)c2ccc(F)cc2)CC1 | 70.8 nM (active) | inactive | – | inactive | inactive | – | inactive

From PubChem BioAssay (NCATS)
